Source: PubChem BioAssay (NCATS)
Records with an inconclusive call do not appear. Activity calls are given as the source filed them. Calls follow the shape of the dose curve; as a rule, active = well fitted curve in the direction sought with a large enough effect; inconclusive = small, poorly fitted or top-dose-only effect, or another doubt; inactive = no such curve, though single readings can be large; an effect the other way counts as inactive or inconclusive.

Experiments:
[1] = target: Rap guanine nucleotide exchange factor 3 (Homo sapiens) (UniProt O95398); experiment: Confirmatory qHTS for antagonist of cAMP-regulated guanine nucleotide exchange factor 3 (EPAC1) (AID 1645880); also: nearly all actives have a fitted effect of over 55% in size; also: potency is read from the fitted curve at half-maximal effect
Method in brief: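 Released BODIPY-GDP fluoresces less than Rap1-bound BODIPY-GDP; the signal is followed at 480/540 nm at 5-min intervals over 30 min, after 5 min at room temperature. Reactions contain 100 nM EPAC1, 250 nM RAP1B-BODIPY-GDP and 50 uM GDP; results are normalized to ATA and DMSO.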

[2] = target: Rap guanine nucleotide exchange factor 3 (Homo sapiens) (UniProt O95398); experiment: Confirmatory qHTS for agonist of cAMP-regulated guanine nucleotide exchange factor 3 (EPAC1) (AID 1645881);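 also: EPAC1 catalysed release of BODIPY-GDP from Rap1B seen as fluorescence loss; 100% = effect of cAMP agonist control; nearly all actives have a fitted effect of over 75% in size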
[3] = target: Rap guanine nucleotide exchange factor 4 (Homo sapiens) (UniProt Q8WZA2); experiment: Confirmatory qHTS for agonist of cAMP-regulated guanine nucleotide exchange factor 4 (EPAC2) (AID 1645884);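 also: nucleotide exchange releases bodipy-GDP from Rap1 and this lowers its fluorescence; % is scaled to controls: 0 for no effect and ±100 for the full control effect; nearly all actives have a fitted effect of over 65% in size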
[4] = target: Rap guanine nucleotide exchange factor 4 (Homo sapiens) (UniProt Q8WZA2); experiment: Confirmatory qHTS for antagonist of cAMP-regulated guanine nucleotide exchange factor 4 (EPAC2) (AID 1645885); also: nearly all actives have a fitted effect of over 25% in size; also: potency is read from the fitted curve at half-maximal effect; as to activity change, negative = inhibition: % is scaled to controls: 0 for no effect and ±100 for the full control effect
[5] = target: Rap guanine nucleotide exchange factor 3 (Homo sapiens) (UniProt O95398); experiment: Counterscreen qHTS for antagonist of cAMP-regulated guanine nucleotide exchange factor 3 (EPAC1) (AID 1645888); also: % of control where 0% means no effect
Method in brief: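 Rap1B-BODIPY-GDP 250 nM + GDP 50 uM; cpds 7-pt, final 9.74 nM–152 uM (activator mode) or from 7.32 nM upwards (inhibitor mode); RT; FI 480/540 nm at 5 and 30 min, then ± cAMP, reread.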

Rap guanine nucleotide exchange factor 3 (Homo sapiens), sequence (O95398 whole entry, looked up): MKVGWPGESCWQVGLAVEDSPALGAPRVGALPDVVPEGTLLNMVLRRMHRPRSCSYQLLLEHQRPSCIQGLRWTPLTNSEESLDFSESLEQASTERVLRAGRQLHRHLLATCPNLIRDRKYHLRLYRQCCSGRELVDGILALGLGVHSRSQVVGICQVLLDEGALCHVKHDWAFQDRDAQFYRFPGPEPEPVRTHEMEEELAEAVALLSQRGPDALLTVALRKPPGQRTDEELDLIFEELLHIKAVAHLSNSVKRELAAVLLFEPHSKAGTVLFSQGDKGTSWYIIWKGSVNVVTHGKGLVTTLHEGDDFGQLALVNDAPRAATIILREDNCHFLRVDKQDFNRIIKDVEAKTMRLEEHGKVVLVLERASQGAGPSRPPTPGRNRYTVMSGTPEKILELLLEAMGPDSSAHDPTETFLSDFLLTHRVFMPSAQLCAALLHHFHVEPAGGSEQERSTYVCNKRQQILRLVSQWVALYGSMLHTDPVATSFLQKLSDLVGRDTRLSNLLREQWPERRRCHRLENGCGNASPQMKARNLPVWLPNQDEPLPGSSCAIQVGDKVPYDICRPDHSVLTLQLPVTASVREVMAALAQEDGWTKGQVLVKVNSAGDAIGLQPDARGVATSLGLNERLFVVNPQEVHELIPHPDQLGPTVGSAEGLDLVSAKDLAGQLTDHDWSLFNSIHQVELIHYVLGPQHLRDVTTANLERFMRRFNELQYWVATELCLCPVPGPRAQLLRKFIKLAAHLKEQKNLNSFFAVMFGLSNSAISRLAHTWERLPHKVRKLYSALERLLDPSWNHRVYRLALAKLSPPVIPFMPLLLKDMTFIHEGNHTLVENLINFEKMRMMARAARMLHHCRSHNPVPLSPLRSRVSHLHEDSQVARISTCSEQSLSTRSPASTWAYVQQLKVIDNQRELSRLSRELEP
Rap guanine nucleotide exchange factor 4 (Homo sapiens), sequence (Q8WZA2 whole entry, looked up): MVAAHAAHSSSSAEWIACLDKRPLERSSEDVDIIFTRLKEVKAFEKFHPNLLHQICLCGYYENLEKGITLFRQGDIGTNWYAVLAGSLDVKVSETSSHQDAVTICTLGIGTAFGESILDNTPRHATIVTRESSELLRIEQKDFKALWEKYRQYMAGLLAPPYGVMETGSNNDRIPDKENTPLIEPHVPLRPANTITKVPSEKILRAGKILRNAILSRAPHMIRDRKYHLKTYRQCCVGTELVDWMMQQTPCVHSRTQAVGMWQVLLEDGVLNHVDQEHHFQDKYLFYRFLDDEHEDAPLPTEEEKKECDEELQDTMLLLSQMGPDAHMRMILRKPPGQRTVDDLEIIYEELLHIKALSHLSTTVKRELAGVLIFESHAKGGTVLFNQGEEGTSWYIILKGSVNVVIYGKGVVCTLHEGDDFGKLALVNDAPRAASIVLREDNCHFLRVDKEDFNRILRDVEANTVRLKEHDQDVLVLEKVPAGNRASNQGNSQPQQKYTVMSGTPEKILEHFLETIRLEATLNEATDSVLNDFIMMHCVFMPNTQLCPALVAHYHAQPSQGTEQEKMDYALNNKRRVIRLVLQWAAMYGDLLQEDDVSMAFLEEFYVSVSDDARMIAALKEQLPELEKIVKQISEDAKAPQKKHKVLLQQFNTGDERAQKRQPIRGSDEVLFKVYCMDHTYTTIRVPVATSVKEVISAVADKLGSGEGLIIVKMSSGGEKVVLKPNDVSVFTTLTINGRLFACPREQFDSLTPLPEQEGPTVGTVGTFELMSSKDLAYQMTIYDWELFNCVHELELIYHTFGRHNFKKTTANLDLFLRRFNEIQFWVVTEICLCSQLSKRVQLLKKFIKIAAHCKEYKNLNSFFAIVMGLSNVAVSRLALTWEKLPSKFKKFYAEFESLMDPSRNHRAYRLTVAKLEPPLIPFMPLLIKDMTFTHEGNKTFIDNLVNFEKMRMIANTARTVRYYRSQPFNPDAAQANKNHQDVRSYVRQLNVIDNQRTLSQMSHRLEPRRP

Cc1nc2sc(C(c3cccs3)N3CCN(c4ccccc4)CC3)c(O)n2n1 (stereo not given)
inactive: Potency [1] | Potency [2] | Potency [3] | Potency [4] | Potency [5]

O=C1C=CC(=O)c2c(O)c(N3CCN(CCOCCO)CC3)c(Br)c(O)c21
inactive: Potency [2] | Potency [3] | Potency [4] | Potency [5]
active: Potency [1] 9.53 µM

CN(C)S(=O)(=O)c1cccc(-c2nn(-c3ccccc3)cc2/C=C2\SC(=S)NC2=O)c1
inactive: Potency [2] | Potency [3] | Potency [5]
active: Potency [1] 21.3 µM | Potency [4] 42.6 µM

Cc1cccc(Cc2cnc(N3C(=N)SC(c4ccccc4)C3=O)s2)c1 (stereo not given)
inactive: Potency [1] | Potency [2] | Potency [3] | Potency [4] | Potency [5]

CCCCn1c(N)c(N(CCOC)C(=O)c2ccc(C)c(S(=O)(=O)N3CCCCC3)c2)c(=O)[nH]c1=O
inactive: Potency [1] | Potency [2] | Potency [3] | Potency [4] | Potency [5]

COc1ccc(C)cc1NC(=O)CSc1nc(=O)n(Cc2ccco2)c2c1CCC2
active: Potency [1] 84.9 µM
inactive: Potency [2] | Potency [3] | Potency [4] | Potency [5]

CC1(c2ccccc2)CC(C)(C)N2C(=O)Cc3cccc1c32 (stereo not given)
active: Potency [4] 33.8 µM
inactive: Potency [1] | Potency [2] | Potency [3] | Potency [5]

CC1(C)Cc2c(C#N)c(N3CCN(C(=O)c4ccccc4Cl)CC3)nc(-c3ccco3)c2CS1
active: Potency [1] 26.9 µM
inactive: Potency [2] | Potency [3] | Potency [4] | Potency [5]

COc1ccc(OC)c(Nc2nc3ccccc3nc2-n2nc(C)cc2C)c1
inactive: Potency [1] | Potency [2] | Potency [3] | Potency [4] | Potency [5]

C[C@@H](c1ccccc1)N1Cc2ccccc2Oc2cc(Br)ccc2S1(=O)=O
inactive: Potency [1] | Potency [2] | Potency [3] | Potency [5]
active: Potency [4] 2.69 µM

Cc1ccc(C(=O)Nc2ccccc2Oc2ccccc2)o1
inactive: Potency [1] | Potency [2] | activation [3] 4.96% [at 17.1 µM, percent relative to cAMP agonist control] | Potency [4] | activity change, negative = inhibition [5] 1.6% [at 30.8 µM]

Cc1cc(SCC(=O)c2ccc(O)c(O)c2)nc2ccccc12
active: Potency [1] 14.1 µM
inactive: Potency [2] | activation [3] 11.2% [at 17.1 µM, percent relative to cAMP agonist control] | Potency [4] | activity change, negative = inhibition [5] -6.86% [at 30.8 µM]

COc1cccc(Cn2c(=O)cc(C)c3c(C)nn(C)c32)c1
inactive: Potency [1] | Potency [2] | Potency [3] | Potency [4] | Potency [5]

O=c1cc(CSc2ccccc2)nc(-c2ccncc2)[nH]1
inactive: Potency [1] | Potency [2] | Potency [3] | Potency [4] | Potency [5]

CSCCC(NC(=O)c1ccc(Cl)cc1)C(=O)OCC(=O)N1CCCC1=O (stereo not given)
inactive: Potency [1] | Potency [2] | activation [3] 10.4% [at 17.1 µM, percent relative to cAMP agonist control] | Potency [4] | activity change, negative = inhibition [5] 5.02% [at 30.8 µM]

COc1ccc2oc(C(=O)N(C)CCOc3ccc(Cl)cc3)c(C)c2c1
inactive: Potency [1] | Potency [2] | activation [3] 7.19% [at 17.1 µM, percent relative to cAMP agonist control] | Potency [4] | activity change, negative = inhibition [5] -14.2% [at 30.8 µM]

COC(=O)c1c(SC)nc2ccccc2c1OCc1ccccc1C
inactive: Potency [1] | Potency [2] | Potency [3] | Potency [4] | Potency [5]

CC1(Cc2ccc(Cl)cc2)C(=O)Nc2ccc(-c3cccnc3)cc21 (stereo not given)
inactive: Potency [1] | Potency [2] | Potency [3] | Potency [4] | Potency [5]

CCN(CC(=O)Nc1c(F)cccc1F)C(=O)CCc1nc2sc3c(c2c(=O)[nH]1)CCCC3
inactive: Potency [2] | Potency [3] | Potency [4] | Potency [5]
active: Potency [1] 75.7 µM

CNc1c(-n2cc(C(=O)OC)c(C(=O)OC)c2C(=O)OC)c(=O)n(C)c(=O)n1C
inactive: Potency [1] | Potency [2] | Potency [3] | Potency [4] | Potency [5]

CN1OC[C@@H]2CN(S(=O)(=O)c3cc(Cl)cc(Cl)c3)[C@H](c3ccc(-c4ccc(C#N)cc4)cc3)C[C@@H]21
inactive: Potency [1] | Potency [2] | Potency [3] | Potency [4] | Potency [5]

CCC(C)N(C(=O)COC(=O)C1CCN(S(=O)(=O)c2ccc(C)c(C)c2)CC1)C1CCS(=O)(=O)C1 (stereo not given)
inactive: Potency [1] | Potency [2] | Potency [3] | Potency [4] | Potency [5]

O=C(COC(=O)CSc1ccc([N+](=O)[O-])cc1)NCc1cccs1
inactive: Potency [1] | Potency [2] | Potency [3] | Potency [4] | Potency [5]

O=C(O)c1[nH]c2ccccc2c1C(c1cc(Cl)cc([N+](=O)[O-])c1O)c1c(C(=O)O)[nH]c2ccccc12
active: Potency [1] 37.9 µM
inactive: Potency [2] | Potency [3] | Potency [4] | Potency [5]

COC1=NC(=C(c2ccccc2)c2ccccc2)OC1=O
inactive: Potency [2] | Potency [3] | Potency [5]
active: Potency [1] 19 µM | Potency [4] 47.8 µM

CC(=O)NCCn1c(C)cc2ccccc21
inactive: Potency [1] | Potency [2] | activation [3] 5.87% [at 17.1 µM, percent relative to cAMP agonist control] | Potency [4] | activity change, negative = inhibition [5] -13.2% [at 30.8 µM]

CCNC(=O)COc1ccc(/C=C2\COc3ccccc3C2=O)cc1OC
inactive: Potency [1] | Potency [2] | activation [3] 4.45% [at 17.1 µM, percent relative to cAMP agonist control] | Potency [4] | activity change, negative = inhibition [5] 0.373% [at 30.8 µM]

CCc1noc(C)c1C(=O)N1CCCSC1=Nc1ccccc1C(C)C
inactive: Potency [1] | Potency [2] | Potency [3] | Potency [4] | Potency [5]

O=C1OC(c2ccc3ccccc3c2O)(c2ccc3ccccc3c2O)c2ccccc21
inactive: Potency [2] | Potency [3] | Potency [4] | Potency [5]
active: Potency [1] 75.7 µM

Cc1nn(-c2ccccc2)c(C)c1NC(=O)COC(=O)Cc1cccc(C(F)(F)F)c1
inactive: Potency [1] | Potency [2] | Potency [3] | Potency [4] | Potency [5]

CCOC(=O)C1CCN(C(c2cc(OC)c(OC)c(OC)c2)c2sc3nc(C)nn3c2O)CC1 (stereo not given)
inactive: Potency [1] | Potency [2] | activation [3] 3.51% [at 17.1 µM, percent relative to cAMP agonist control] | Potency [4] | activity change, negative = inhibition [5] -38.9% [at 30.8 µM]

COc1ccc(S(=O)(=O)N2CCOC23CCN(S(=O)(=O)c2cc(F)ccc2F)CC3)cc1
inactive: Potency [1] | Potency [2] | activation [3] 4.71% [at 17.1 µM, percent relative to cAMP agonist control] | Potency [4] | activity change, negative = inhibition [5] -8.89% [at 30.8 µM]

Cc1ccc(C)c(COC(=O)c2cc(S(=O)(=O)N3CCCCC3)ccc2N2CCOCC2)c1
inactive: Potency [1] | Potency [2] | Potency [3] | Potency [4] | Potency [5]

CC(C)C[C@H](NC(=O)[C@H](Cc1ccccc1)n1c(=O)[nH]c2ccccc2c1=O)C(=O)N1CCC(C(=O)O)CC1
inactive: Potency [1] | Potency [2] | Potency [3] | Potency [4] | Potency [5]

N#CCC(=O)Nc1sc2c(c1C(N)=O)CCCC2
inactive: Potency [1] | Potency [2] | activation [3] 10.1% [at 17.1 µM, percent relative to cAMP agonist control] | Potency [4] | activity change, negative = inhibition [5] -6.4% [at 30.8 µM]

C[C@H]1CN([C@@H](C)CO)C(=O)c2cccc(NS(=O)(=O)c3ccc(Cl)cc3)c2O[C@@H]1CN(C)CC1CCCCC1
inactive: Potency [1] | Potency [2] | activation [3] 0% [at 17.1 µM, percent relative to cAMP agonist control] | Potency [4] | activity change, negative = inhibition [5] 0.127% [at 30.8 µM]

COc1ccc(OC)c(/C=C2\N=C(c3ccccc3)OC2=O)c1
inactive: Potency [1] | Potency [2] | Potency [3] | Potency [4] | Potency [5]

O=C(CSc1nnc(SCc2ccccc2)s1)N/N=C/C=C\c1ccco1
active: Potency [1] 42.6 µM
inactive: Potency [2] | Potency [3] | Potency [4] | Potency [5]

N#Cc1c(NC(=O)c2ccc(Br)o2)n(-c2ccccc2)c2nc3ccccc3nc12
active: Potency [1] 50.1 µM
inactive: Potency [2] | activation [3] 1.83% [at 17.1 µM, percent relative to cAMP agonist control] | Potency [4] | activity change, negative = inhibition [5] -1.68% [at 30.8 µM]

CCN(CC)S(=O)(=O)c1cccc(-c2nnc(SCC(N)=O)n2C)c1
inactive: Potency [1] | Potency [2] | Potency [3] | Potency [4] | Potency [5]
